# Measurements from PubChem BioAssay AID504408 (Broad Institute, 2011).
# Screen size: about 300,000 compounds; about 5,200 (1.7%) were called active.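 How the source made its calls: active means mean replicate activation of at least 50% with a set share of replicates each reaching 50%; inconclusive means only one of those two conditions met; inactive means mean below 50% and too few replicates reaching it.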 The list comes from a sample in which actives are over-represented; it also holds similar structures and randomly drawn compounds.
# Assay: HSF-1 response element luciferase induction – NIH3T3-HGL cells, MG132 stress, luminescence, single point, primary screen (AID 504408);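 further: 0% = median of the neutral control wells and 100% = twice that signal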
# Conditions: NIH3T3-HGL HSF-1 luciferase reporter, MG132, 8 h; at 9 µM; active compounds read high; 100% = twice DMSO control signal
row,Compound,activation
1,CCNc1nc(NCC)nc(N/N=C/c2ccc(O)c(OC)c2)n1,-8.51% (inactive)
2,COc1cc(/C=C(\C#N)c2nc3ccccc3[nH]2)ccc1O,20.9% (inactive)
3,COc1ccc(C)cc1NC(=O)CSc1nnc2ccc(-c3ccccn3)nn12,-10.8% (inactive)
4,O=C(NCCS(=O)(=O)NCc1ccc(F)cc1)c1ccccc1,2.75% (inactive)
5,Cc1ccc(OCC(=O)Nc2ccc(N3CCN(C(=O)c4ccco4)CC3)cc2)c(C)c1,67.8% (active)
6,O=C(NCCC1CCCCN1S(=O)(=O)c1ccc(F)cc1)C(=O)NC1CC1 (stereo not drawn),3.8% (inactive)
7,Cc1cccc(Oc2c([N+](=O)[O-])c(=O)n(C)c3ccccc23)c1,110% (active)
8,O=C(Cn1nc(CNc2ccc(Cl)cc2)[n+]2c1CCCCC2)c1ccc(Cl)cc1,19.7% (inactive)
9,O=C(Nc1ccccc1)OCc1cn(-c2ccc(Cl)cc2)nn1,-2.71% (inactive)
10,CCOc1ccc2nc(Nc3nc4ccc(NC(C)=O)cc4s3)sc2c1,36.7% (inactive)
11,CCCCn1c(N)c(N(CCC(C)C)C(=O)c2ccc(COc3ccccc3)o2)c(=O)[nH]c1=O,7.06% (inactive)
12,O=C(Nc1cccc2c1CCCC2)c1ccc(F)cc1,-3.19% (inactive)
13,COc1ccc(C2=NN(C(=O)c3cccnc3)C(c3ccccc3)C2)cc1 (stereo not drawn),4.6% (inactive)
14,Cc1ccsc1C(=O)N/N=C/c1ccc([N+](=O)[O-])cc1,59% (active)
15,CN1C(=O)c2ccc(C(=O)Nc3ccc(Br)cn3)cc2C1=O,-4.17% (inactive)
16,CN(C(=O)CSc1nnc(-c2c[nH]c3ccccc23)o1)C1CCS(=O)(=O)C1 (stereo not drawn),20.1% (inactive)
17,COC(=O)c1ccc(NS(=O)(=O)c2cc3c4c(c2)C(C)C(=O)N4CCC3)cc1 (stereo not drawn),21.6% (inactive)
18,O=c1[nH]c(/C=C/c2cccc(Br)c2)nc2ccccc12,58.9% (active)
19,COc1ccc(C(=O)CN2C(=O)NC3(CCc4ccccc43)C2=O)c(OC)c1 (stereo not drawn),-14% (inactive)
20,CNc1nc(Nc2ccc(C)c(Cl)c2)nc(N)c1[N+](=O)[O-],76.4% (active)
21,COc1ccc(C(=O)NC(=S)N2CCCCC2c2cccnc2)cc1OC (stereo not drawn),60.1% (active)
22,CC(C)CN(C(=O)COC(=O)c1ccc(Cl)c(N)c1)c1c(N)n(Cc2ccccc2)c(=O)[nH]c1=O,-19.5% (inactive)
23,O=C(CNC(=O)c1cc2c(s1)CCC2)Nc1ccccc1Br,14.7% (inactive)
24,COc1ccc(F)cc1S(=O)(=O)NCC(c1ccc2c(c1)OCO2)N1CCN(C)CC1 (stereo not drawn),7.05% (inactive)
25,Cc1ccc(NC(=O)c2cnc(SCC(=O)NCC3CCCO3)n(C)c2=O)cc1 (stereo not drawn),7.91% (inactive)

row,Compound,activation
1,COc1ccc(C(CNC(=O)c2cccc(NS(=O)(=O)c3ccc(C)c(F)c3)c2)N2CCCC2)cc1 (stereo not drawn),-2.57% (inactive)
2,COc1ccc(/C=C(/NC(=O)c2ccc(C)cc2)c2nc3ccccc3[nH]2)cc1OC,-0.506% (inactive)
3,CSc1nc(-c2ccccc2)nc(C(Cl)Cl)n1,84.8% (active)
4,COc1ccc(S(=O)(=O)N2CCOCC2)cc1NC(=O)COc1ccccc1,-3.48% (inactive)
5,Cc1ccc(C(=O)Nc2ccc(C)c(S(=O)(=O)N(C)C)c2)s1,78.5% (active)
6,CCC(=O)c1ccc(OCC(=O)OCC(=O)NC2CCCCCC2)cc1,-11.2% (inactive)
7,O=C(Cc1ccc(S(=O)(=O)N2CCOCC2)s1)NCCOc1ccccc1F,3.3% (inactive)
8,Cc1ccc(S(=O)(=O)N2CCN(C(=O)Cc3sc(C)nc3-c3ccc(F)cc3)CC2)c(C)c1,5.21% (inactive)
9,Cc1cccc(NC(=O)C2CCCN(C(=O)NCc3ccccc3)C2)c1C (stereo not drawn),23.5% (inactive)
10,CCCCN(C(=O)c1ccc(S(=O)(=O)N2CCOCC2)cc1)C1CCS(=O)(=O)C1 (stereo not drawn),-15% (inactive)
11,COc1cccc(N2CC(NS(=O)(=O)c3ccc(Cl)cc3)CC2=O)c1 (stereo not drawn),11.2% (inactive)
12,COc1ccc(N2CCN(C(=O)/C(C#N)=C/c3ccccc3)CC2)cc1,-4.53% (inactive)
13,Cc1ccc(C)c(OCC(=O)N2CCN(C(=O)c3ccco3)CC2)c1,17% (inactive)
14,CCOC(=O)c1ccc(Nc2cc3ccccc3c(=O)[nH]2)cc1,-14.6% (inactive)
15,Cc1cc(C(=O)N/N=C/c2ccccc2[N+](=O)[O-])c(C)o1,58.5% (active)
16,COc1cc(/C=N\Nc2ccc([N+](=O)[O-])cn2)ccc1OCC(=O)O,0.194% (inactive)
17,Cc1ccc(S(=O)(=O)N2CCN(C(=O)c3ccc(-n4cncn4)c([N+](=O)[O-])c3)CC2)cc1,-21.4% (inactive)
18,CCOc1ccc2nc(C(=O)N3CCCC(C)C3)sc2c1 (stereo not drawn),76.7% (active)
19,CC(OC(=O)c1ccc(-n2cnnn2)cc1)C(=O)NCc1ccccc1 (stereo not drawn),-14% (inactive)
20,Cc1ccc(F)c(NC(=O)CCOc2ccccc2C)c1,7.19% (inactive)
21,Cc1ccc(NNC(=O)c2c(F)cccc2Cl)cc1Cl,0.438% (inactive)
22,CCC(=O)NC(=S)Nc1ccc(NC(=O)c2ccco2)c(Cl)c1,7.81% (inactive)
23,CCCNC(=O)c1cnc(-c2ccccc2)nc1-c1ccccc1,23.9% (inactive)
24,COc1ccccc1C(=O)Nc1cccc(C(=O)N2CCOCC2)c1,8.16% (inactive)
25,Cc1ccn2c(=O)nc(SCC(=O)NCc3ccc(F)cc3)nc2c1,16.8% (inactive)

row,Compound,activation
1,O=C(NCCCNc1ccc([N+](=O)[O-])cc1Cl)c1ccccc1F,-9.78% (inactive)
2,CCC(=O)Nc1ccc(C(=O)Nc2cccc(OC)c2)cc1,11.2% (inactive)
3,COc1ccc(Cl)cc1NC(=O)CN(C)C(=O)CCCc1c[nH]c2ccccc12,60.8% (active)
4,CCOC(=O)c1sc(-c2cccc([N+](=O)[O-])c2)cc1N,24.4% (inactive)
5,CCN(C(=O)CSc1ncnc2c1cnn2-c1ccccc1)C1CCS(=O)(=O)C1 (stereo not drawn),-4.69% (inactive)
6,COc1ccccc1-c1cc(C(=O)NCCCn2ccnc2)no1,-0.494% (inactive)
7,CC(C)Nc1nnc(SC(C)C(=O)N(C)C2CCCCC2)s1 (stereo not drawn),7.73% (inactive)
8,O=C(CSc1ccc(-c2ccc(-n3cccn3)cc2)nn1)Nc1ccc([N+](=O)[O-])cc1,8.59% (inactive)
9,O=C(/C=C/NCc1ccc(F)cc1)c1ccccc1,57.4% (active)
10,Cc1ccc(N2C(=O)SC(N(CC(=O)O)c3ccc(C)cc3)C2=O)cc1 (stereo not drawn),96.4% (active)
11,COc1ccc(-c2cc(C(=O)N/N=C/c3cccnc3)c3ccccc3n2)c(OC)c1,5.29% (inactive)
12,Cc1ccc(Cc2nc(-c3cccc(C)c3)no2)cc1,17.5% (inactive)
13,CC(=O)N1CCN(C(=O)c2cc(-c3ccc(Cl)s3)nc3ccccc23)CC1,18.1% (inactive)
14,CN(C)S(=O)(=O)c1ccc(N2CCCC2)c(C(=O)Nc2ccc(Br)cc2F)c1,14.1% (inactive)
15,C=CCNC(=O)C1CC2c3ccccc3C1c1ccccc12 (stereo not drawn),0.377% (inactive)
16,C(=N\Nc1ccc2ccccc2n1)/c1ccc2c(c1)OCO2,-41.8% (inactive)
17,CCC1Nc2ncnc(N3CCN(c4ccccc4)CC3)c2N(Cc2ccc(Cl)cc2)C1=O (stereo not drawn),22.3% (inactive)
18,COc1ccccc1C(=O)Nc1ccc(NC(=O)c2ccco2)c(C)c1,-0.874% (inactive)
19,O=[N+]([O-])c1ccc(S(=O)(=O)Nc2cccc(-c3ccc(N4CCCC4)nn3)c2)cc1,-7.69% (inactive)
20,NC(=O)c1ccsc1NC(=O)c1ccco1,26.5% (inactive)
21,COc1ccc(-c2cc(C(=O)Nc3ccccc3O)c3ccccc3n2)cc1,65.5% (active)
22,COc1ccc(NC(=O)c2cc(-c3ccc(C)cc3)on2)cc1,-4.41% (inactive)
23,Cc1cc(C)c2c(NC(=O)C3CC3)nn(C)c2n1,56.3% (active)
24,O=C(Cc1ccccc1)NCc1ccc(F)cc1,20.9% (inactive)
25,COc1ccc(CC(=O)OC(C)C(=O)Nc2ccc(S(N)(=O)=O)cc2)cc1 (stereo not drawn),-0.48% (inactive)

row,Compound,activation
1,Clc1cccc(-c2nc3nc4ccccc4nc3n2Cc2ccco2)c1,79.2% (active)
2,O=C(COC(=O)Cc1ccccc1F)NNC(=O)c1ccc(Cl)cc1,-9.93% (inactive)
3,CC(=O)c1sc(NC(=O)CCCOc2ccccc2C)nc1C,35.1% (inactive)
4,O=C(NCCSc1ncc(-c2ccccc2)[nH]1)c1ccco1,10.6% (inactive)
5,Cc1ccc(O)c(NC(=O)c2cc(-c3ccco3)on2)c1,113% (active)
6,O=C(Cc1nc2ccccc2[nH]c1=O)c1ccc(Cl)cc1,74.3% (active)
7,CN(C)CCCN(C(=O)c1ccc(S(=O)(=O)N2CCCCCC2)cc1)c1nc2cc3c(cc2s1)OCCO3,-46.2% (inactive)
8,Cn1c(=S)sc2ccc3ccccc3c21,-1.53% (inactive)
9,CCN(C(=O)COC(=O)/C=C/c1nc2ccccc2s1)C1CCS(=O)(=O)C1 (stereo not drawn),16.8% (inactive)
10,Cc1ccc(CC2S/C(=C(/C#N)C(=O)N3CCOCC3)N(c3ccccc3)C2=O)cc1 (stereo not drawn),19.9% (inactive)
11,COc1cc(SC)ccc1C(=O)Nc1cc(C)ccn1,55.7% (active)
12,CCOC(=O)c1c(NC(=O)CN2C(=O)NC3(CCC(C)CC3)C2=O)sc(C)c1CC (stereo not drawn),2.47% (inactive)
13,COc1ccccc1OCCCCCCN1CCN(C)CC1,-3.8% (inactive)
14,COc1ccc(C2=NN(C(=O)CSc3nc(=O)n4ccc(C)cc4n3)C(c3ccc(C)cc3)C2)cc1 (stereo not drawn),9.37% (inactive)
15,COc1cc(-c2nnc(NC(=O)C3=COCCO3)o2)cc(OC)c1OC,-3.05% (inactive)
16,COc1cc(/C=N\Nc2nc(-c3cccs3)c(NC(C)=O)s2)ccc1O,-1.06% (inactive)
17,CN(C)CCCn1c(N)c(C#N)c2nc(C#N)c(C#N)nc21,76.2% (active)
18,CC(OC(=O)CCCc1c[nH]c2ccccc12)C(=O)Nc1ccc(S(N)(=O)=O)cc1 (stereo not drawn),8.99% (inactive)
19,CCc1cccc(C)c1NC(=O)COC(=O)CC1CCCC1,4.54% (inactive)
20,Cc1cc(Br)ccc1NC(=O)CN(C)C(=O)CN1C(=O)NC2(CCCC2)C1=O,6.32% (inactive)
21,CCCCn1c(N)c(N(CC(C)C)C(=O)c2ccc(-n3c(C)ccc3C)cc2)c(=O)[nH]c1=O,4.3% (inactive)
22,Cc1cc(C)c(-c2csc(NC(=O)CCCc3nc4ccccc4c(=O)[nH]3)n2)c(C)c1,-6.87% (inactive)
23,Cc1cc(NC(=O)CCS(=O)(=O)c2ccc(F)cc2)no1,-7.32% (inactive)
